Data reported in PubChem BioAssay (Tox21).
Inconclusive results are not listed. Active and inactive are the calls of the source. Unless noted, calls follow the shape of the dose curve; as a rule, active = well fitted curve in the direction sought with a large enough effect in the repeat runs; inconclusive = weak or mixed curves; inactive = no such curve, though single readings can be large; an effect the other way counts as inactive or inconclusive.

Tests used:
[1] = target: Thyrotropin receptor (Homo sapiens) (UniProt P16473); assay: qHTS assay to identify small molecule antagonists of the thyroid stimulating hormone receptor (TSHR) signaling pathway (AID 1259385; calls by dose curve; also: nearly all actives have a fitted effect of over 20% in size)
Sequence of Thyrotropin receptor (Homo sapiens) (P16473 whole entry, looked up): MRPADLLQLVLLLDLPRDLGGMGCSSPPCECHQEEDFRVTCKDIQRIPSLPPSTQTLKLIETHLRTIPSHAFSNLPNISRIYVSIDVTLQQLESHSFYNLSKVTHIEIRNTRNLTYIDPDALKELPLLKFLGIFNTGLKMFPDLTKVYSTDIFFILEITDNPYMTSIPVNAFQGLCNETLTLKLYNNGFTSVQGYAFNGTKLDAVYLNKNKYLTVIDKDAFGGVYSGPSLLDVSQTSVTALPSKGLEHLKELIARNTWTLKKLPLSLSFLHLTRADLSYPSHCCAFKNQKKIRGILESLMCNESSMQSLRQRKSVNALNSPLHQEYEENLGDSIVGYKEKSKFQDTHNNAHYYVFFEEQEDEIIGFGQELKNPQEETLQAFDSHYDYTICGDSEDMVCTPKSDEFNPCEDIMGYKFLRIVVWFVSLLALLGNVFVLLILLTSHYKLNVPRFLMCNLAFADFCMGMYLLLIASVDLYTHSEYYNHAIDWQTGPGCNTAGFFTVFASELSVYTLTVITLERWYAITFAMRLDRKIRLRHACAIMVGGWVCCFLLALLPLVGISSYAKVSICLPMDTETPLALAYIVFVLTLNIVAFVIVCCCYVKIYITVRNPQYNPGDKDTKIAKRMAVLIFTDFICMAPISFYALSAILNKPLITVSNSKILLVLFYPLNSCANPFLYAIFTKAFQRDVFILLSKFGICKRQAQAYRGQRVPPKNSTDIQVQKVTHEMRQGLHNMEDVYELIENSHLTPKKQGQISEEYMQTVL
In short: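 Antagonist mode: compound-treated TSHR-expressing HEK293 cells were stimulated with 1.5 ng/mL TSH (final) in presence of Ro20-1724 for 30 min at RT. HTRF cAMP detection after 1 h; each compound tested at 15 concentrations, triplicate.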

[2] = qHTS assay to identify small molecule agonists of the estrogen receptor alpha (ER-alpha) signaling pathway in the presence of an antagonist - cell viability counter screen (AID 1259386);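 also: series mostly up to about 92 µM; cells exposed to compounds for 22 h at 37 °C before the viability read; nearly all actives have a fitted effect of over 30% in size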
In short: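 Using estrogen-depleted VM7Luc4E2 cells, the 15-concentration compound series was applied together with 10.0nM ICI-182,780 and incubated 22hr at 37C/5% CO2. Cell viability was then scored by CellTiter-Fluor.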

[3] = target: Progesterone receptor (Homo sapiens) (UniProt P06401); assay: qHTS assay to identify small molecule agonists of the progesterone receptor (PR) signaling pathway (AID 1346784; calls by dose curve; also: nearly all actives have a fitted effect of over 30% in size)
Sequence of Progesterone receptor (Homo sapiens) (P06401 whole entry, looked up): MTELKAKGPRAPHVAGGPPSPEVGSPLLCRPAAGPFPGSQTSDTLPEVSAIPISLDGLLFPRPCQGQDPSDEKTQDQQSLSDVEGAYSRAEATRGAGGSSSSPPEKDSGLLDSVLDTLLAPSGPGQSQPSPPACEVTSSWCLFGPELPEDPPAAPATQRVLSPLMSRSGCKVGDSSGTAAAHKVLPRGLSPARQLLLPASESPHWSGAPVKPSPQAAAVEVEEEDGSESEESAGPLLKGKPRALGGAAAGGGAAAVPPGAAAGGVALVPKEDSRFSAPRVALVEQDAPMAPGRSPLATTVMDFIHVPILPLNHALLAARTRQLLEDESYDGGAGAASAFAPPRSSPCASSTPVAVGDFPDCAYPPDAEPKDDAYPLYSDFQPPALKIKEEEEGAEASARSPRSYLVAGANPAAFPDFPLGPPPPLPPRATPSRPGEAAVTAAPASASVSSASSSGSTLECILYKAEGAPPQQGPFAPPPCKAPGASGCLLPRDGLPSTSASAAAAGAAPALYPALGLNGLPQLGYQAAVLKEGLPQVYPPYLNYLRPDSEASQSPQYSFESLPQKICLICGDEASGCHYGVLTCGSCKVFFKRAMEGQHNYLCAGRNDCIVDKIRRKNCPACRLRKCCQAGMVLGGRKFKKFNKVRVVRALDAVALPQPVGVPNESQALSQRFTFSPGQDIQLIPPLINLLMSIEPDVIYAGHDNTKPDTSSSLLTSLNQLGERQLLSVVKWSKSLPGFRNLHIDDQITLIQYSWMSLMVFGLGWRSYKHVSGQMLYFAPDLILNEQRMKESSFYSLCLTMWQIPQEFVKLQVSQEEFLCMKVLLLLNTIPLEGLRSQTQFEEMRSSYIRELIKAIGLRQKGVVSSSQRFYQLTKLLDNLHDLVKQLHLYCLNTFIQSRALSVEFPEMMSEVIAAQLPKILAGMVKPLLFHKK
In short: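 PR-UAS-bla HEK 293T cells carrying a UAS-driven beta-lactamase reporter were seeded in medium with 2% charcoal-stripped FBS, preincubated 6 hr at 37C, then exposed to compounds in DMSO for 16 hr; agonism was read by LiveBLAzer B/G FRET fluorescence.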

[4] = target: Progesterone receptor (Homo sapiens) (UniProt P06401); assay: qHTS assay to identify small molecule antagonists of the progesterone receptor (PR) signaling pathway (AID 1346795; active = well fitted inhibition curve with a large enough effect in the signal ratio in the repeat runs, not every such curve was filed as active; the % refers to the signal ratio; also: potency is read from the fitted curve at half-maximal effect)
In short: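 PR-UAS-bla HEK293T cells carrying a UAS-driven beta-lactamase reporter were plated in medium with 2% charcoal-stripped FBS and rested 6 hr at 37C. Compounds were added with 1 nM R5020 (final) for 16 hr, then FRET substrate loaded 2 hr at room temperature.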

[5] = qHTS assay to identify small molecule antagonists of the progesterone receptor (PR) signaling pathway - cell viability counter screen (AID 1346798); also: nearly all actives have a fitted effect of over 50% in size; also: potency is read from the fitted curve at half-maximal effect
In short: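 PR-UAS-bla HEK293T cells in medium with 2% charcoal-stripped FBS were treated with compounds plus R5020 for 16 hr at 37C. Cell viability was then read by CellTiter-Glo luminescence after 30 min at room temperature in the same wells.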

[6] = qHTS assay to identify small molecule agonists of the progesterone receptor (PR) signaling pathway - cell viability counter screen (AID 1346799; calls by dose curve; also: nearly all actives have a fitted effect of over 45% in size)
In short: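 PR-UAS-bla HEK293T cells, 3,000 per well in medium with 2% charcoal-stripped FBS, were preincubated 6 hr at 37C, then exposed to compounds for 16 hr; viability was read as CellTiter-Glo luminescence after 30 min at room temperature.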

[7] = qHTS assay to identify small molecule antagonists of the TGF-beta/Smad signaling pathway - cell viability counter screen (AID 1346824); also: nearly all actives have a fitted effect of over 50% in size
In short: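 Cytotoxicity counter-screen run in the same wells as the beta-lactamase Smad reporter read: CellTiter-Glo luminescence after 30 min at room temperature. HEK 293T SBE-bla cells had 5 hr compound exposure at 37 C with TGF-beta1 (0.25 ng/mL stock).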

[8] = qHTS assay to identify small molecule agonists of the TGF-beta/Smad signaling pathway - cell viability counter screen (AID 1346829); also: top concentration of the series differs between compounds; nearly all actives have a fitted effect of over 45% in size
In short: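 CellTiter-Glo luminescence readout; SBE-bla HEK 293T cells, overnight plating, compound 5 hr at 37 C/5% CO2, then bla substrate 2 hr RT, then CellTiter-Glo 30 min RT.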

[9] = qHTS assay to identify small molecule agonists of the TGF-beta/Smad signaling pathway (AID 1346859; active = well fitted activation curve with a large enough effect in the signal ratio in the repeat runs, not every such curve was filed as active; the % refers to the signal ratio; also: series mostly up to about 77 µM)
In short: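 HEK 293T cells stably carrying a beta-lactamase reporter driven by the Smad binding element were seeded overnight, exposed to DMSO-dissolved compounds for 5 hr at 37 C, 5% CO2, then loaded with FRET substrate for 2 hr at room temperature.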

[10] = target: Thyrotropin-releasing hormone receptor (Homo sapiens) (UniProt P34981); assay: qHTS assay to identify small molecule antagonists of the thyrotropin-releasing hormone receptor (TRHR) signaling pathway (AID 1346877; active = well fitted inhibition curve with a large enough effect in the repeat runs, not every such curve was filed as active; also: series mostly up to about 51 µM)
Sequence of Thyrotropin-releasing hormone receptor (Homo sapiens) (P34981 whole entry, looked up): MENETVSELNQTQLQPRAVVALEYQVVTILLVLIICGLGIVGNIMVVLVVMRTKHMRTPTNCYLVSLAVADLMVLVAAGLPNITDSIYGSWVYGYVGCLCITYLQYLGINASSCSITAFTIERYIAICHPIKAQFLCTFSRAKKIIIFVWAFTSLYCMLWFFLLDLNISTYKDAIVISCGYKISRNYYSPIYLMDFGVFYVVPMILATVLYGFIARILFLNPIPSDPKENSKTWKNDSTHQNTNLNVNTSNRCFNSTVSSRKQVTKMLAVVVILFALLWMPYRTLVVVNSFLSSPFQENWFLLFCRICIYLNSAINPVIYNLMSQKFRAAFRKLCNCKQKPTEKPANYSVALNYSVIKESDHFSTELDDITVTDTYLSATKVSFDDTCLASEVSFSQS
In short: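 Calcium signal in dye-loaded TRHR/HEK293 cells; compounds added 5 min before TRH (1 nM final); fluorescence monitored 3 min at 1 s steps.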

[11] = target: Thyrotropin-releasing hormone receptor (Homo sapiens) (UniProt P34981); assay: qHTS assay to identify small molecule agonists of the thyrotropin-releasing hormone receptor (TRHR) signaling pathway (AID 1346891; calls by dose curve; also: series mostly up to about 58 µM)
In short: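 TRHR-expressing HEK293 cells were plated 18 h at 37 °C/5% CO2, loaded with calcium dye 2 h at 37 °C, then given compound in DMSO; fluorescence was read kinetically for 3 min at 1 s intervals.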

[12] = Human pregnane X receptor (PXR) small molecule agonists, qHTS cell viability counter screen (AID 1346977); also: nearly all actives have a fitted effect of over 50% in size
In short: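 PXR-Luc HepG2 cells in medium with 5% charcoal-stripped FBS were pre-incubated 5hr, then exposed to compounds for 24hr at 37C. Viability was read in the same wells by CellTiter-Fluor fluorescence, reagent added after 23hr with a 1hr incubation.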

[13] = Caspase-3/7 induction in HepG2 cells by small molecules, qHTS assay (AID 1346978); also: nearly all actives have a fitted effect of over 15% in size
In short: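 Caspase-3/7 induction was measured by Caspase-Glo 3/7 luminescence (30 min, room temperature) after a 17 hr compound exposure of wild-type HepG2 cells seeded at 2,000 per well and pre-incubated 5 hr.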

[14] = Caspase-3/7 induction in HepG2 cells by small molecules, qHTS cell viability counter screen (AID 1346981); also: series mostly up to about 92 µM; nearly all actives have a fitted effect of over 30% in size
In short: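 After a 5-hr attachment period at 37 C and 5% CO2, wild-type HepG2 cells received compounds in DMSO. Sixteen hours later CellTiter-Fluor was dispensed and the fluorescent signal quantified after a further hour.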

[15] = target: Nuclear receptor subfamily 1 group I member 2 (Homo sapiens) (UniProt O75469); assay: Human pregnane X receptor (PXR) small molecule agonists, qHTS assay (AID 1346982); also: nearly all actives have a fitted effect of over 35% in size; also: potency is read from the fitted curve at half-maximal effect
Sequence of Nuclear receptor subfamily 1 group I member 2 (Homo sapiens) (O75469 whole entry, looked up): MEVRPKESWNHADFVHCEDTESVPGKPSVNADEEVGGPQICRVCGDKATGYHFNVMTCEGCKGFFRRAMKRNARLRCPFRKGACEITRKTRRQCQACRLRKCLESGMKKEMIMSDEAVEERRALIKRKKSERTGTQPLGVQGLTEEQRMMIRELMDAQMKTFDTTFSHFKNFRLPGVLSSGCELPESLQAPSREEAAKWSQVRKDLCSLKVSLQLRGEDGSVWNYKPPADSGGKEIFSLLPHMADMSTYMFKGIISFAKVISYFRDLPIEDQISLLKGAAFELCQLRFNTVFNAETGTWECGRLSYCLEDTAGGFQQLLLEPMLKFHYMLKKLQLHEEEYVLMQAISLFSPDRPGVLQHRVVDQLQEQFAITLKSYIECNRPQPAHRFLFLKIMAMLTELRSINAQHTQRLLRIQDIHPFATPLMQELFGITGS
In short: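 Tox21 qHTS; PXR-Luc HepG2; compounds pinned from DMSO; 24 hr, 37 C; ONE-Glo luciferase detection, 30 min room temperature.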

[16] = Caspase-3/7 induction in CHO-K1 cells by small molecules, qHTS cell viability counter screen (AID 1346979); also: nearly all actives have a fitted effect of over 35% in size
In short: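 Wild-type CHO-K1 cells were seeded at 1,500 per well, rested 5hr at 37 C, then exposed to compounds in DMSO. After 16hr, CellTiter-Fluor reagent was added and fluorescence read 1hr later as the viability measure.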

[17] = Caspase-3/7 induction in CHO-K1 cells by small molecules, qHTS assay (AID 1346980); also: nearly all actives have a fitted effect of over 15% in size
In short: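 Luminescent Caspase-Glo 3/7 read (30min, room temperature) quantified apoptosis induction. Cells were wild-type CHO-K1, treated with compound for 17hr at 37 C and 5% CO2.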

[18] = target: Nuclear receptor subfamily 1 group I member 2 (Rattus norvegicus) (UniProt Q9R1A7); assay: Rat pregnane X receptor (rPXR) activation by small molecules, qHTS assay (AID 1346983); settings: rPXR luciferase reporter cells, One-Glo luminescence, 24 h; max activation: active compounds read high; also: nearly all actives have a fitted effect of over 20% in size
Sequence of Nuclear receptor subfamily 1 group I member 2 (Rattus norvegicus) (Q9R1A7 whole entry, looked up): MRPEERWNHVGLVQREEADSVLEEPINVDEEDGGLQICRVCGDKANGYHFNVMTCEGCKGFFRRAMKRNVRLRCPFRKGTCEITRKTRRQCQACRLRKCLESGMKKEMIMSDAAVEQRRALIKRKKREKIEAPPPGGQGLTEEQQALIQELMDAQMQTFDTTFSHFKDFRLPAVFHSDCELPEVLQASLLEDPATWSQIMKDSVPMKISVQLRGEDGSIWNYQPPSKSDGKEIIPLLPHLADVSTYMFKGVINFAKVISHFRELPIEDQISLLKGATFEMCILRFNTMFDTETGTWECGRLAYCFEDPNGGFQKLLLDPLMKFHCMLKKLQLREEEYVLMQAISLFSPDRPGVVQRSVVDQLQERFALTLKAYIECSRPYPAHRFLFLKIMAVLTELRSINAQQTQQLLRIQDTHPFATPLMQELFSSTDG
In short: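 Luminescent readout (One-Glo luciferase, 30 min room temperature) followed 24 hr compound treatment at 37 C of rPXR cells plated 2,000 per well and preincubated 5hr; qHTS format with compounds delivered in DMSO.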

[19] = target: Nuclear receptor subfamily 1 group I member 2 (Homo sapiens) (UniProt O75469); assay: CYP3A4 induction through human pregnane X receptor (PXR) by small molecules, qHTS assay (AID 1346984); also: nearly all actives have a fitted effect of over 40% in size
In short: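 Cells (DPX-2; HepG2 with PXR element plus CYP3A4-promoter luciferase) settled 5hr, then were treated 24hr at 37C. A 3hr, 3uM-final Luciferin-IPA step preceded luminescence measurement with One-Glo.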

[20] = target: Nuclear receptor subfamily 1 group I member 2 (Homo sapiens) (UniProt O75469); assay: Human pregnane X receptor (PXR) activation by small molecules, qHTS assay (AID 1346985); also: nearly all actives have a fitted effect of over 40% in size
In short: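 DPX-2 cells (HepG2 co-transfected with a PXR response element and a CYP3A4-promoter luciferase construct) were seeded at 2,000 per well, rested 5 hr at 37C, then exposed to DMSO-dissolved compounds for 24 hr. Activation was read as luciferase luminescence.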
% is scaled to controls: 0 for no effect and ±100 for the full control effect.

Nc1nc(N)nc(N)n1
inactive: Potency [1] | Potency [2] | Potency [3] | Potency [4] | Potency [5] | Potency [6] | Potency [7] | Potency [8] | outcome [9] | Potency [10] | Potency [11] | Potency [12] | Potency [13] | Potency [14] | Potency [15]

c1ccc(C2CC2)c(OCC2=NCCN2)c1
inactive: Potency [1] | Potency [2] | Potency [3] | Potency [4] | Potency [5] | Potency [6] | Potency [7] | Potency [8] | outcome [9] | Potency [10] | Potency [11] | Potency [12] | Potency [13] | Potency [16] | Potency [17] | Potency [14] | Potency [15]

Nc1nc(=S)[nH][nH]1
inactive: Potency [1] | Potency [2] | Potency [3] | Potency [4] | Potency [5] | Potency [6] | Potency [7] | Potency [8] | outcome [9] | Potency [10] | Potency [11] | Potency [12] | Potency [13] | Potency [16] | Potency [17] | Potency [14] | Potency [15]

CC(=O)NC1CCSC1=O (stereo not given)
inactive: Potency [1] | Potency [2] | Potency [3] | Potency [4] | Potency [5] | Potency [6] | Potency [7] | Potency [8] | outcome [9] | Potency [10] | Potency [11] | Potency [12] | Potency [13] | Potency [16] | Potency [17] | Potency [14] | Potency [15] | max activation [18] 10.8% | Potency [19] | Potency [20]

NC(=O)C(Cl)(Cl)Cl
inactive: Potency [1] | Potency [2] | Potency [3] | Potency [4] | Potency [5] | Potency [6] | Potency [7] | Potency [8] | outcome [9] | Potency [10] | Potency [11] | Potency [12] | Potency [13] | Potency [16] | Potency [14] | Potency [15]

O=C1C(Cl)C(CCl)CN1c1cccc(C(F)(F)F)c1 (stereo not given)
inactive: Potency [1] | Potency [2] | Potency [3] | Potency [6] | Potency [7] | Potency [8] | outcome [9] | Potency [10] | Potency [11] | Potency [12] | Potency [13] | Potency [16] | Potency [17]
active: Potency [4] 30.6 µM | Potency [5] 0.864 µM | Potency [15] 24.3 µM

N#CCc1ccccc1
inactive: Potency [1] | Potency [2] | Potency [3] | Potency [4] | Potency [5] | Potency [6] | Potency [7] | Potency [8] | outcome [9] | Potency [10] | Potency [11] | Potency [12] | Potency [13] | Potency [16] | Potency [17] | Potency [14] | Potency [15]

C=CCCl
inactive: Potency [1] | Potency [2] | Potency [3] | Potency [4] | Potency [5] | Potency [6] | Potency [7] | Potency [8] | outcome [9] | Potency [10] | Potency [11] | Potency [12] | Potency [13] | Potency [16] | Potency [17] | Potency [14] | Potency [15]

ClCc1cccc(Cl)c1
inactive: Potency [1] | Potency [2] | Potency [3] | Potency [4] | Potency [5] | Potency [6] | Potency [7] | Potency [8] | outcome [9] | Potency [10] | Potency [11] | Potency [12] | Potency [13] | Potency [17] | Potency [14] | Potency [15]

Clc1cccc2ccccc12
inactive: Potency [1] | Potency [2] | Potency [3] | Potency [4] | Potency [5] | Potency [6] | Potency [7] | Potency [8] | outcome [9] | Potency [10] | Potency [11] | Potency [12] | Potency [13] | Potency [16] | Potency [17] | Potency [14] | Potency [15]

C=CC(=O)OC
inactive: Potency [1] | Potency [2] | Potency [3] | Potency [4] | Potency [5] | Potency [6] | Potency [7] | Potency [8] | outcome [9] | Potency [10] | Potency [11] | Potency [12] | Potency [16] | Potency [17]

O=Cc1ccc2c(c1)OCO2
inactive: Potency [1] | Potency [2] | Potency [3] | Potency [4] | Potency [5] | Potency [6] | Potency [7] | Potency [8] | outcome [9] | Potency [10] | Potency [11] | Potency [12] | Potency [13] | Potency [16] | Potency [17] | Potency [14]

NNC(=O)c1cccnc1
inactive: Potency [1] | Potency [2] | Potency [3] | Potency [4] | Potency [5] | Potency [6] | Potency [7] | Potency [8] | outcome [9] | Potency [10] | Potency [11] | Potency [12] | Potency [13] | Potency [16]
active: Potency [15] 27.4 µM

Cl/C=C\Cl
inactive: Potency [1] | Potency [2] | Potency [3] | Potency [4] | Potency [5] | Potency [6] | Potency [7] | Potency [8] | outcome [9] | Potency [10] | Potency [11] | Potency [12] | Potency [13] | Potency [16] | Potency [17] | Potency [15]

C=CC(=O)OCC(C)C
active: Potency [15] 48.2 µM
inactive: Potency [1] | Potency [2] | Potency [3] | Potency [4] | Potency [5] | Potency [6] | Potency [7] | Potency [8] | outcome [9] | Potency [10] | Potency [11] | Potency [12] | Potency [13] | Potency [16]

N#Cc1ccc(Cl)cc1
inactive: Potency [1] | Potency [2] | Potency [3] | Potency [4] | Potency [5] | Potency [6] | Potency [7] | Potency [8] | outcome [9] | Potency [10] | Potency [11] | Potency [12] | Potency [13] | Potency [16] | Potency [14] | Potency [15]
